In all, about 420,000 compounds went through this assay and about 50,000 (12%) were called active. About 26% were inconclusive and are not listed. The call rests on the fitted dose curve; in most records, active means well fitted inhibition curve with a large enough effect; inconclusive means small, poorly fitted or top-dose-only effect; inactive means flat fitted curve, though single readings scatter. The list comes from a sample in which actives are over-represented; it also holds similar structures and randomly drawn compounds. Where a call stands in place of a potency, no number is given.
Potency means the concentration at half of the fitted maximal effect.

A short description of the test: qHTS for Inhibitors of human tyrosyl-DNA phosphodiesterase 1 (TDP1): qHTS in cells in presence of CPT. Further: nearly all actives have a fitted effect of over 55% in size. The note with it: chicken DT40 Tdp1-/-;hTDP1 cells + 20 nM CPT, ATP luminescence, 48 h; series mostly up to 46.2 µM. The procedure, abridged: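 Cell growth measured by CellTiter-Glo luminescence after a minimum 48 h, 37 C compound exposure with 20 nM CPT in Tdp1-knockout DT40 cells stably expressing hTDP1, seeded 400/well; qHTS titration format.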
Background: In qHTS, concentration-response curves come from the screen itself.
On to `C=CCOC(=O)C1=C(C)NC(SCC(=O)OCC)=C(C#N)C1c1ccc(C)cc1` (stereo not drawn), for which the Potency entry is “inactive”. On the same count and under the same terms, then `O=C(Cn1nnc(N2CCCCC2)n1)c1ccc(Cl)c(Cl)c1`, with “inactive”; and `NC(=O)c1ccsc1NC(=O)COC(=O)COc1ccc(C=O)cc1`, with “inactive”; and `CCCN(C(=O)CSc1nnc(N)s1)c1c(N)n(Cc2ccccc2)c(=O)[nH]c1=O`, with “inactive”. Still for that read-out and setting: then `O=C(NCc1cccnc1)c1ccc2nc([C@@H]3O[C@H](CO)[C@H](O)[C@H](O)[C@H]3O)[nH]c2c1`, with “inactive”; and `O=C(c1ccccc1)c1ccc2nc(N3CCCCC3)c3nncn3c2c1`, with 23.1 µM (active). On the same count and under the same terms, the value for `CC(Oc1ccc(Cl)cc1)c1ccnn1S(C)(=O)=O` (stereo not drawn) was “inactive”; that for `CCOC(=O)c1cnc(Nc2nc3ccccc3o2)nc1CSC(=S)N1CCCCC1` was 0.146 µM (active).

Regarding `Nc1nc(SCC(=O)Nc2cc(C(F)(F)F)ccc2Cl)[nH]c(=O)c1NC(=O)c1ccco1`, the Potency entry was “inactive”. The same measure, in the same setting: then `CCOC(=O)C1CCN(c2ncnc3c2c(-c2ccccc2)cn3-c2ccc(C)cc2)CC1`, with 20.6 µM (active). With `Cc1nc(SCC(=O)NC2CCCC2)[nH]c(=O)c1C`, the Potency entry is “inactive”. In the case of `CCc1nn(-c2cc(Oc3cccc4ccccc34)nc(-c3ccccc3)n2)c(N)c1C#N`, the Potency is 10.3 µM (active).

On to `O=C1C=C(c2cccc(Br)c2)C[C@@H](c2ccc(F)cc2)C1`, for which the Potency entry was “inactive”. Still for that read-out and setting: then `COc1ccc2c(c1)C(C)=CC(C)(C)N2C(=O)CNCc1ccc2c(c1)OCO2`, with 20.6 µM (active). On the same count and under the same terms, the value for `CCOC(=O)C1CCc2nc3ccccc3c(=O)n21` (stereo not drawn) was “inactive”; that for `COc1ccccc1NS(=O)(=O)c1ccc(C)c(C(=O)NNC(=O)c2csc(N3CCOCC3)n2)c1` was “inactive”; that for `CC(C)(C)c1cc2cccnc2n1Cc1ccccc1` was “inactive”. In the case of `C[C@H]1COc2cc(N3CCSCC3)ccc2S(=O)(=O)N1`, the Potency result is “inactive”. Still for that read-out and setting: the value for `COc1ccc(-c2nnc(SCC(=O)Nc3cccnc3Cl)n2C)cc1` was “inactive”; that for `COc1ccc(N2CCC(N3CCN(C)C(CCO)C3)CC2)cc1` (stereo not drawn) was “inactive”; that for `CCc1nc2c(OCCOc3ccccc3)cccn2c1N(C)C(=O)c1cccs1` was 25.9 µM (active). Take `COc1ccc2ccn(C)c2c1`: the Potency result is “inactive”. `CCOC(=O)N1CCN(C(=O)CNC(=O)Cc2ccc(Cl)cc2)CC1`: the Potency entry is “inactive”. On the same count and under the same terms, the value for `CCOc1c(OC)cccc1C(=O)NCC1(c2ccccc2)CCCC1` was 5.8 µM (active); that for `Cc1ccc(C(=O)NNc2ncnc3ccccc23)cc1` was “inactive”. On the same count and under the same terms, the value for `COCCNC(=O)C1C(=O)Nc2ccccc2C(=O)N1c1ccc2c(c1)OCCO2` (stereo not drawn) was “inactive”; that for `CC(CNC(=O)c1ccc(N)cc1)NC(=O)c1ccc(N)cc1` (stereo not drawn) was “inactive”. For the compound `N#Cc1ccc(-c2nc3c(Cl)cc(C(F)(F)F)cn3c2Cc2ccccc2C(F)(F)F)cc1`, the Potency entry was “inactive”.

Regarding `CCOC1CS(=O)(=O)CC1OCC` (stereo not drawn), the Potency entry is “inactive”. Take `O=C(NC(Nc1nc2ccc([N+](=O)[O-])cc2s1)(C(F)(F)F)C(F)(F)F)c1ccccc1`: the Potency is 0.461 µM (active).

With `COc1ccccc1NC(=O)c1c(Br)cnn1C`, the Potency result is “inactive”. On to `COc1ccccc1OCCNC(=O)CCNC(=O)c1ccccc1Cl`, for which the Potency result is “inactive”. Turning to `Clc1ccccc1CSc1nncn2c1cc1occc12`, the Potency entry is “inactive”. The same measure, in the same setting: then `COC(=O)c1cc(=O)n(-c2c(Cl)cc(C(F)(F)F)cc2Cl)[nH]1`, with “inactive”; and `CCCCN(C)CCCNC(=O)c1cc(-c2cccs2)nc2ccccc12`, with 29.1 µM (active); and `Cc1ccc(C)c(NC(=O)CCC(=O)NNC(=O)c2cccs2)c1`, with “inactive”. Same read-out and setting: the value for `O=C(COC(=O)c1ccc(F)cc1)NCCCc1ccccc1` was “inactive”; that for `CC1CCN(C(=O)COC(=O)c2cc(S(=O)(=O)N3CCOCC3)ccc2Cl)CC1` was “inactive”.

On to `Cn1c(SCC(=O)Nc2ccc(N3CCOCC3)cc2)nnc1C(F)(F)F`, for which the Potency result was “inactive”.

Consider `Cc1ccc(S(=O)(=O)N2CCCCC2)cc1NC(=O)CCNC(=O)c1ccccc1`, for which the Potency entry was “inactive”. The same measure, in the same setting: the value for `CC(C)Oc1cc(F)ccc1-c1cc(C(=O)Nc2cccc(Cl)c2)[nH]n1` was 18.4 µM (active). As to `NC(=O)N1CCc2ccccc21`, the Potency result is “inactive”. The same measure, in the same setting: then `COC(=O)c1sccc1NC(=S)Nc1ccc(C)cc1`, with “inactive”. For `O=C1/C(=C\c2ccc(O)cc2)CCC1CNc1ccc(Cl)cc1` (stereo not drawn), the Potency is 4.61 µM (active). Still for that read-out and setting: then `COCCOC1CCN(C(=O)c2ccc(OC)c(OC3CCN(C(C)C)CC3)c2)CC1`, with “inactive”; and `CC(C)c1ccc(C(=O)NCCCc2ccccc2)cc1`, with “inactive”.

For the compound `COc1ccc(C)cc1N(CC(=O)N1CCCC1)S(=O)(=O)c1ccccc1`, the Potency entry is “inactive”.

As for `CC(=O)c1cccc(OCc2cc(C(=O)NC(C)Cc3cccnc3)no2)c1` (stereo not drawn), the Potency is 16.4 µM (active). Turning to `Cc1cc(C)n(-c2ccc(C(=O)O)cc2[N+](=O)[O-])n1`, the Potency entry is “inactive”. As for `CCC(=O)N1CCc2cc(Br)cc(S(=O)(=O)NCc3ccc(Cl)cc3)c21`, the Potency entry is “inactive”. For `CC(=O)c1ccc(Oc2cc(C)nc(-n3nc(C)cc3C)n2)cc1`, the Potency was 0.731 µM (active). The same measure, in the same setting: the value for `CC1CCN(S(=O)(=O)c2ccc3[nH]c(=O)ccc3c2)CC1` was “inactive”; that for `c1ccc(CNc2ncncc2-c2cccnc2)cc1` was “inactive”. For `CCc1noc(C)c1C(=O)NCCN1Cc2cc(OC)ccc2OC(CC)C1` (stereo not drawn), the activity change, negative = growth inhibition was -8.71% [at 9.04 µM] (inactive).

Take `Cc1nn(C)c(Cl)c1CN1CCC(Oc2ccc(C(=O)N3CCCC3)cc2)CC1`: the Potency entry is “inactive”. As for `O=C(CSc1ncn[nH]1)NCc1ccc2c(c1)OCO2`, the Potency entry was “inactive”. For `CCc1ccccc1N(C)C(=O)C1CCCN(c2ncnc3onc(-c4ccc(F)cc4)c23)C1` (stereo not drawn), the Potency was 13 µM (active). Turning to `CN(C(=O)COC(=O)c1ccc(Br)o1)c1c(N)n(Cc2ccccc2)c(=O)[nH]c1=O`, the Potency result was “inactive”.

For `Cc1cc(C)cc(C(=O)N2CCN=C2SCc2ccc([N+](=O)[O-])cc2)c1`, the Potency entry is “inactive”. The same measure, in the same setting: the value for `CC1(C)C(C=C(Cl)Cl)C1C(=O)NC(O)C(=O)c1ccccc1` (stereo not drawn) was “inactive”. Same read-out and setting: the value for `COCc1cc(C(C)=O)ccc1OC` was “inactive”. With `COc1ccc(NC(=O)CN2C(=O)CSc3ccc(S(=O)(=O)N4CCC(C)CC4)cc32)cc1`, the Potency result was “inactive”.

Regarding `O=C(COc1cc(Cl)c(Cl)cc1Cl)NCCc1ccccn1`, the Potency entry is “inactive”. For the compound `COc1ccccc1N1CCN(CCN2C(=O)c3ccccc3C(C)(C)C2=O)CC1`, the Potency was 14.6 µM (active).

On to `Cc1c(CN2CCC(n3nccc3NC(=O)CCc3ccccc3)CC2)cnn1C`, for which the Potency entry is “inactive”. As for `CCCCCCCNC(=O)C1(CC2CC(c3cccc(Br)c3)=NO2)CCN(C(=O)c2cc(OCC)c(OCC)c(OCC)c2)CC1` (stereo not drawn), the Potency was 23.1 µM (active). In the case of `O=C1COc2ccc(C(=O)COC(=O)CCOc3ccccc3)cc2N1`, the Potency result is “inactive”. Consider `CC(C)(C)NC(=O)NC(=O)COC(=O)C1c2ccccc2Oc2ccccc21`, for which the Potency result is “inactive”. With `CCCc1c(C)nc2scc(-c3ccc(Cl)cc3)n2c1=O`, the Potency entry was “inactive”.

`Cc1cc(S(=O)(=O)N2CCOCC2)ccc1OCC(=O)N1CCOCC1`: the Potency result was “inactive”.

With `Cc1nn2c(=O)cc(COC(=O)CNC(=O)c3ccc(F)cc3)nc2s1`, the Potency entry was “inactive”. Same read-out and setting: then `C=CCn1c(=NC(=O)c2cccs2)sc2cc(NC(C)=O)ccc21`, with 13 µM (active); and `COc1ccccc1CNc1cc(-c2ccccc2CN(C)C)ncn1`, with “inactive”. For the compound `CC(C)CC1C(=O)N(Cc2cn(Cc3ccco3)nn2)CCS(=O)(=O)N1Cc1ccc(-c2ccc(Cl)c(Cl)c2)cc1` (stereo not drawn), the Potency is 18.4 µM (active). For `Cn1nc(C(F)(F)F)c(C(=O)Nc2cccc(C(F)(F)F)c2)c1SCc1ccc(Cl)cc1`, the Potency was 16.4 µM (active). The same measure, in the same setting: the value for `COc1ccccc1NC(=O)c1cc(Cl)nnc1Cl` was “inactive”; that for `O=C1NC[C@H](CCCCN2C[C@H](Cc3ccc(O)cc3)N(CC3CCCCC3)C(=O)C2=O)N(CCc2ccccc2)C1=O` was “inactive”; that for `O=c1cnnc(Nc2ccccc2)[nH]1` was “inactive”.

Turning to `NC(=O)c1ccccc1N(Cc1ccccc1)S(=O)(=O)c1ccccc1`, the Potency entry is “inactive”.

On to `Cc1ccc2c(c1)N(C(=O)CCC(=O)NCc1cccnc1)CCO2`, for which the Potency entry is “inactive”. Take `CC(C)N1C[C@@H](NCc2ccccc2O)C[C@H]1C(=O)N1CCN(c2cccc(C(F)(F)F)c2)CC1`: the activity change, negative = growth inhibition is -8.03% [at 9.04 µM] (inactive). With `COc1ccc(-c2cn3nc(N4CCC(C(=O)Nc5cccc(C)c5C)CC4)sc3n2)cc1`, the Potency was 20.6 µM (active).

With `CC(=O)CSc1nc(CCc2ccccc2)c(C#N)c(=O)[nH]1`, the Potency result is “inactive”.

As to `Cc1ccc2c(c1)c1c(c(=O)n(-c3ccccc3)c(=O)n1CC(=O)c1ccc(Cl)cc1)n2C`, the Potency result was “inactive”. As to `CCCCNC(=O)OCCSCCS(=O)(=O)c1ccc(Cl)cc1`, the Potency entry was “inactive”. Take `O=C(CN1CCN(c2ccc(F)cc2)CC1)Nc1ccccc1`: the Potency result is “inactive”.

With `C/C(CC(=O)NC(C)c1ccccc1)=N\NC(N)=S` (stereo not drawn), the Potency result is “inactive”.

`CC1CCC(NC(=O)C2c3ccccc3C(=O)N2Cc2ccc3c(c2)OCO3)CC1` (stereo not drawn): the Potency result is “inactive”. The same measure, in the same setting: then `CCCOc1ccc(Cc2c(O)nc(SC)[nH]c2=O)cc1C`, with “inactive”; and `CC1(c2ccccc2)NC(=O)N(CC(=O)N2CC(=O)Nc3ccccc32)C1=O` (stereo not drawn), with “inactive”; and `COCCOC(=O)C1=C(C)NC(=O)NC1c1cc2c(cc1Br)OCO2` (stereo not drawn), with “inactive”.

Turning to `O=[N+]([O-])c1ccccc1NCc1ccccc1Cl`, the Potency entry was “inactive”. The same measure, in the same setting: the value for `COc1ccc2oc(C)c(NC(C)=O)c2c1` was “inactive”. The same measure, in the same setting: the value for `CC(C)(C)C(=O)Cn1c(NCCO)nc2ccccc21` was “inactive”; that for `Cc1ccc2c(c1)N(C(=O)Nc1ccc(Br)cc1F)CCO2` was “inactive”. On to `O=c1[nH]snc1-c1c(Cl)cccc1Cl`, for which the Potency entry is “inactive”.

For `CCCCCCCCC(=O)NCCOc1ccccc1`, the Potency result was “inactive”. Turning to `CC/C(=N\NC(=O)c1c(C)nc2ccccn12)c1ccc(Cl)cc1`, the Potency entry is “inactive”. For the compound `NC(=O)Nc1ccc(C(=O)OCC(=O)NC2CCCc3ccccc32)cc1` (stereo not drawn), the Potency entry is “inactive”.

Regarding `Cc1[nH]c2c(C(=O)NCC3Cc4cccc(-c5cccnc5)c4O3)cccc2c1C` (stereo not drawn), the activity change, negative = growth inhibition is -3.45% [at 9.04 µM] (inactive). Turning to `CCc1ccccc1OCCSc1nc(-c2cccs2)nc2cc(=O)[nH]n12`, the Potency result is “inactive”.

For `CC1CCN(C(=O)c2ccc3c(=O)n4c(nc3c2)CCCCC4)CC1`, the Potency entry is “inactive”. In the case of `Cc1ccccc1NC(=O)CSc1ccc2nnc(-c3ccccn3)n2n1`, the Potency entry was “inactive”.

Values taken from PubChem BioAssay AID686979 (National Center for Advancing Translational Sciences (NCATS), 2013).
